Consider 38 molecules from PubChem BioAssay.

Values joined by “and” are separate entries in the source; they are usually repeats but may differ in a detail not shown here. Identical values can stand only once. Active and inactive are the calls of the source. Cut-off read from the data, not from the text of the source: active = parasite load remaining mostly below about 12% (no sharp cut-off); inactive = mostly above about 10%.

This assay can be described thus: liver-stage malaria parasite growth inhibition, primary screen, cell-based, HepG2, luciferase luminescence, HepG2 viability (AID 624349).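 Note: 100% = mean of DMSO negative control wells on the same plate.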 As to conditions: P. berghei liver stage in HepG2, luciferase luminescence, concentration not given here; parasite load remaining: stronger effect = lower value; viability: measured here: HepG2 viability without parasites.
Consider `C[N+]1(CCCCC[N+]2(C)CCCC2)CCCC1`, for which the parasite load remaining was 24.8% (inactive) and 111% (inactive) and 94.9% (inactive); the viability is 48.6% and 96% and 89.3%.

On to `O=C(N[C@H](CO)[C@H](O)c1ccc([N+](=O)[O-])cc1)C(Cl)Cl`, for which the parasite load remaining was 29.9% (inactive) and 25.5% (inactive); the viability is 46.7% and 63%.

Consider `CN(C)CCc1c[nH]c2ccc(CS(=O)(=O)N3CCCC3)cc12`, for which the parasite load remaining was 135% (inactive) and the viability came to 87.9%.

With `Nc1ccc(S(=O)(=O)Nc2ccccn2)cc1`, the parasite load remaining is 73.3% (inactive) and 71.4% (inactive) and 46.1% (inactive); the viability is 93.8% and 68.3% and 99%.

On to `NC(N)=N/N=C/c1c(Cl)cccc1Cl`, for which the parasite load remaining is 15.7% (inactive) and 61% (inactive) and 36.4% (inactive); the viability was 48.5% and 89.8% and 102%.

Take `Cn1cnc2c1c(=O)[nH]c(=O)n2C`: the parasite load remaining is 101% (inactive) and 137% (inactive) and 62.6% (inactive); the viability was 101% and 74.3% and 103%.

Take `CCn1cc(C(=O)O)c(=O)c2cnc(N3CCNCC3)nc21`: the parasite load remaining was 87.7% (inactive) and 144% (inactive); the viability was 98.7% and 73%.

In the case of `NC(=O)NC(=O)Cc1ccccc1`, the parasite load remaining was 87.8% (inactive) and 56.5% (inactive); the viability is 68% and 92%.

With `C=CCc1ccccc1OCC(O)CNC(C)C` (stereo unspecified), the parasite load remaining is 48.8% (inactive) and 53.9% (inactive) and 74.6% (inactive); the viability was 101% and 91.5% and 140%.

For `CCCCC1C(=O)N(c2ccccc2)N(c2ccccc2)C1=O`, the parasite load remaining was 85.8% (inactive) and 69.9% (inactive) and 33.4% (inactive); the viability was 73% and 101% and 70.5%.

Turning to `CCCCOc1ccc(OCCCN2CCOCC2)cc1`, the parasite load remaining was 92% (inactive) and 117% (inactive) and 30.7% (inactive); the viability was 109% and 67.4% and 85.2%.

Take `CC(=O)[C@@]1(O)CC[C@H]2[C@@H]3C[C@H](C)C4=CC(=O)C=C[C@]4(C)[C@@]3(F)[C@@H](O)C[C@@]21C`: the parasite load remaining was 127% (inactive) and the viability worked out at 102%.

Regarding `CCN(CC)CCOC(=O)C(c1ccccc1)C1CCCCC1` (stereo unspecified), the parasite load remaining is 67.5% (inactive) and 28.1% (inactive); the viability was 92.4% and 69.7%.

Consider `C=CCc1ccc(O)c(OC)c1`, for which the parasite load remaining was 91.2% (inactive) and 49.1% (inactive); the viability was 77.2% and 96.4%.

Turning to `CCC(=O)c1c(O)cc(O)cc1O`, the parasite load remaining was 100% (inactive) and the viability came out at 70.3%.

Turning to `CSc1ccc2c(c1)C(N1CCN(C)CC1)Cc1ccccc1S2` (stereo unspecified), the parasite load remaining is 74.1% (inactive) and 71.4% (inactive) and 63.7% (inactive); the viability was 72.2% and 69.9% and 104%.

For the molecule `CCN(CC)CCOc1ccc(/C(=C(\Cl)c2ccccc2)c2ccccc2)cc1`, the parasite load remaining was 16% (inactive) and 5.06% (inactive); the viability is 73.6% and 90.4%.

For `CC(CN(C)C)CN1c2ccccc2CCc2ccccc21` (stereo unspecified), the parasite load remaining is 54.2% (inactive) and 101% (inactive) and 48.3% (inactive); the viability was 103% and 83.8% and 93.4%.

As to `O=c1c(O)c(-c2ccc(O)c(O)c2)oc2cc(O)cc(O)c12`, the parasite load remaining was 49.9% (inactive) and 67.9% (inactive); the viability was 108% and 73.7%.

For `Cc1nnc(NS(=O)(=O)c2ccc(N)cc2)s1`, the parasite load remaining was 77.8% (inactive) and 214% (inactive) and 50.9% (inactive); the viability was 95.4% and 74.4% and 104%.

`Nc1ncnc2c1ncn2[C@@H]1O[C@H](CO)[C@@H](O)[C@H]1O`: the parasite load remaining was 102% (inactive) and 72.2% (inactive); the viability was 77.4% and 98.9%.

For the molecule `O=C1C(O)=C(O)C(=O)C(O)=C1O`, the parasite load remaining was 67.5% (inactive) and 145% (inactive) and 28.2% (inactive); the viability was 94.1% and 90.9% and 99%.

For the molecule `Oc1cccc(O)c1`, the parasite load remaining is 91.2% (inactive) and 38.4% (inactive); the viability is 77.8% and 101%.

Consider `CCN(CC)CCNC(=O)c1ccc(NC(C)=O)cc1`, for which the parasite load remaining was 46.9% (inactive) and the viability turned out to be 102%.

For the molecule `CC1(C)O[C@@H]2C[C@H]3[C@@H]4CCC5=CC(=O)CC[C@]5(C)[C@@]4(F)[C@@H](O)C[C@]3(C)[C@]2(C(=O)CCl)O1`, the parasite load remaining is 116% (inactive) and the viability was 97.4%.

As to `NNc1nncc2ccccc12`, the parasite load remaining was 83.7% (inactive) and 102% (inactive) and 72.4% (inactive); the viability is 72.8% and 96.1% and 95%.

Regarding `CCOc1ccc(Cc2nccc3cc(OCC)c(OCC)cc23)cc1OCC`, the parasite load remaining is 28.9% (inactive) and 13.1% (inactive); the viability was 78.6% and 42.8%.

Regarding `NS(=O)(=O)c1cc2c(cc1Cl)NC(CSCc1ccccc1)=NS2(=O)=O`, the parasite load remaining was 72.5% (inactive) and 98.3% (inactive) and 56.3% (inactive); the viability is 97% and 76.2% and 98.6%.

Regarding `CC(C(=O)O)c1ccc(C(=O)c2cccs2)cc1` (stereo unspecified), the parasite load remaining was 81.3% (inactive) and 117% (inactive) and 42.2% (inactive); the viability is 105% and 68.4% and 94.1%.

Turning to `N[C@@H](CCC(=O)N[C@@H](CS)C(=O)NCC(=O)O)C(=O)O`, the parasite load remaining is 31.4% (inactive) and the viability was 68.2%.

Take `OC(CCN1CCCCC1)(c1ccccc1)c1ccccc1`: the parasite load remaining is 89.9% (inactive) and 126% (inactive); the viability was 98.8% and 84.6%.

`COc1ccnc(CS(=O)c2nc3ccc(OC(F)F)cc3[nH]2)c1OC` (stereo unspecified): the parasite load remaining is 154% (inactive) and 46.8% (inactive) and 36.5% (inactive); the viability is 91.7% and 94.9% and 116%.

For `CC[C@]12CCCN3CCc4c(n(c5ccccc45)[C@@](O)(C(=O)OC)C1)[C@@H]32`, the parasite load remaining was 27.1% (inactive) and 109% (inactive); the viability is 48.5% and 87%.

With `Cc1cn[nH]c1`, the parasite load remaining is 51% (inactive) and the viability was determined as 102%.

Consider `CCCCc1nc(Cl)c(CO)n1Cc1ccc(-c2ccccc2-c2nn[nH]n2)cc1`, for which the parasite load remaining was 128% (inactive) and 49.4% (inactive); the viability was 84.8% and 98.4%.

In the case of `C[N+](C)(C)CCCCCC[N+](C)(C)C`, the parasite load remaining is 28% (inactive) and 143% (inactive) and 127% (inactive); the viability was 48% and 87.6% and 90.7%.

`O=C(OCc1ccccc1)c1ccccc1`: the parasite load remaining is 82.1% (inactive) and 33.8% (inactive); the viability is 68.9% and 89.1%.

Take `COc1cc(C(=O)OCCCN2CCCN(CCCOC(=O)c3cc(OC)c(OC)c(OC)c3)CC2)cc(OC)c1OC`: the parasite load remaining was 44% (inactive) and 120% (inactive) and 14% (inactive); the viability was 47.9% and 91.2% and 76.5%.
